# Assay results reported in paper PMC10726135, “HNF4α isoforms regulate the circadian balance between carbohydrate and lipid metabolism in the liver”.
# Whole data set: some 18,000 sequences, median “log2 normalized intensity” near 0.39, cut for the highest 2% near 6.6. Only a selection was taken, and the highest values are over-represented in it overall.
# Target: T1, HNF4alpha2 (COS-7 nuclear extract) (Homo sapiens, UniProt P41235 1-474)
# T1 sequence: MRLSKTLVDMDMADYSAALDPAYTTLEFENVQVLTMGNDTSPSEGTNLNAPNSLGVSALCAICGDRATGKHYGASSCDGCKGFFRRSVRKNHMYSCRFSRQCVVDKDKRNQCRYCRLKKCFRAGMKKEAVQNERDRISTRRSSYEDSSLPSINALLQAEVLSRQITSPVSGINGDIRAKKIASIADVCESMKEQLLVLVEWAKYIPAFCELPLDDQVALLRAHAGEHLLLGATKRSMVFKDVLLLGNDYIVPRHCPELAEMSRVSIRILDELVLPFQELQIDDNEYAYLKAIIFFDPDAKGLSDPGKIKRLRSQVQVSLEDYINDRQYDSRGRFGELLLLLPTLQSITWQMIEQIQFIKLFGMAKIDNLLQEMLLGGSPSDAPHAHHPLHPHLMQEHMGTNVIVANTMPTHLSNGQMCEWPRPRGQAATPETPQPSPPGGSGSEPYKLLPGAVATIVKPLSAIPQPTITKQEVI
# Assay: protein-binding microarray; COS-7 nuclear extract on double-stranded Agilent 4x180k PBM; binding buffer, salt, pH and temperature not given in the material; high values mean tight binding
# Conditions: chain copies: 2; label: 3' end of strand 1 on the slide; dsDNA, one strand shown
# Outline: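 Nuclear extracts of COS-7 cells transiently transfected with a human HNF4α isoform were applied to a custom Agilent SurePrint G3 4x180k array bearing ~44,000 double-stranded ~60-nt test sequences, each in quadruplicate. The bound protein was imaged on an Agilent G2565CA scanner at 2-µm resolution. Binding signal is the normalized, background-corrected gProcessedSignal from Agilent software.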
row,Sequence,binding signal [log2 normalized intensity]
1,GTGACCTTTGACCTCTGGCCTTTGCAGTTAGCCTAGGGAGATTAGAGTATCGGTCGA,8.21
2,GCCCCAGCTCGCTCAGCTGGTTGCCCCTTTGCCTAGGGAGATTAGAGTATCGGTCGA,4.14
3,CTTCAAAGGTCGTGTGCTTATCACATCTATGCCTAGGGAGATTAGAGTATCGGTCGA,1.12
4,GTCTGTTGACCTTTGGCCAAGGGCAGTGTTGCCTAGGGAGATTAGAGTATCGGTCGA,6.71
5,CTCACATGAGCTAGAGCTCGTGTCATCTCTGCCTAGGGAGATTAGAGTATCGGTCGA,-0.899
6,GGAAAGAACAGGTCAAAGGTCAGTTTCTTTGCCTAGGGAGATTAGAGTATCGGTCGA,7.28
7,AATTCCCTGCAAGGACAAAGGTCATGTTTTGCCTAGGGAGATTAGAGTATCGGTCGA,6.26
8,CCCAGGGACTTTGGCCTTACTTGGCCTGTTGCCTAGGGAGATTAGAGTATCGGTCGA,2.62
9,ATTGGAAGCTCTTTCCCTCCACCAAGTTTCGCCTAGGGAGATTAGAGTATCGGTCGA,0.191
10,TTGGCTAAAGTCCAAATTCCTTGGAATACAGCCTAGGGAGATTAGAGTATCGGTCGA,3.12
11,AATCCCCTTCAAGTCTGAGATGAAGAGGCCGCCTAGGGAGATTAGAGTATCGGTCGA,0.649
12,CCATTTTGGACTTTGACCTCCAAAATTATAGCCTAGGGAGATTAGAGTATCGGTCGA,10.4
13,AGAGCAATCATGGGCCCACAGATGATCAAAGCCTAGGGAGATTAGAGTATCGGTCGA,-0.805
14,CCTTGGCTGTGTGACTCACCTTTGCTCTGAGCCTAGGGAGATTAGAGTATCGGTCGA,3.71
15,AGTATCATGTTGGCATTCCAGGATGAAGGAGCCTAGGGAGATTAGAGTATCGGTCGA,0.674
16,GGCTTCTGGACTATGCCTTGAACTTTAAGGGCCTAGGGAGATTAGAGTATCGGTCGA,2.21
17,CTGGTGTAGTGGGGAGGGCATGGACTTTGGGCCTAGGGAGATTAGAGTATCGGTCGA,5.45
18,GACCTTGTTTTCAATGACTACCTGTTACCCGCCTAGGGAGATTAGAGTATCGGTCGA,1.45
19,CTGGTTCTGCAAGGCAACTGACCTTTGGATGCCTAGGGAGATTAGAGTATCGGTCGA,8.08
20,AGCCTCTATGTCAGGCCATTTCACCTTTGCGCCTAGGGAGATTAGAGTATCGGTCGA,3.72
21,CAGAAAAATGGAGCAGCTCTGTATTGAGATGCCTAGGGAGATTAGAGTATCGGTCGA,-0.99
22,AAGCAGAAGCTGCACACATGTCAAAGGTCAGCCTAGGGAGATTAGAGTATCGGTCGA,6.19
23,TATGACCTTTGCTTTTCAAGATTTTACCTAGCCTAGGGAGATTAGAGTATCGGTCGA,2.14
24,TAGACCAGCCAATTCTACTGGAAGTAGGTAGCCTAGGGAGATTAGAGTATCGGTCGA,0.854

row,Sequence,binding signal [log2 normalized intensity]
1,TCCTCCAAAACCCAGTTCATAGGTCAATTCGCCTAGGGAGATTAGAGTATCGGTCGA,4.02
2,ACAGCTAGTCTAGACTTTGCTTTCTTGGAGGCCTAGGGAGATTAGAGTATCGGTCGA,1.24
3,CACTGGGGTCATGGAGCTGGAGGGCAAAGGGCCTAGGGAGATTAGAGTATCGGTCGA,3.25
4,TTCCTGGATTGTGAAACACAGGACTTGATCGCCTAGGGAGATTAGAGTATCGGTCGA,0.71
5,CTGTCGTCCCAGGGCAAAGGTCACCAGCTAGCCTAGGGAGATTAGAGTATCGGTCGA,6.66
6,GTTCTATGGGATGACCTTTGAGCAATAGGAGCCTAGGGAGATTAGAGTATCGGTCGA,5.15
7,ACCCTTTGAGTCCTTCATGGCTACCCTTCAGCCTAGGGAGATTAGAGTATCGGTCGA,0.859
8,AGACCCTTATCAGTAGTTCTCCTTTCTGCCGCCTAGGGAGATTAGAGTATCGGTCGA,1.39
9,CTGCAGATTGACTCAGGCATTCTGACCTTTGCCTAGGGAGATTAGAGTATCGGTCGA,6.93
10,GGGGTCAAAGTCCCCTGAGCTTGAGTCCATGCCTAGGGAGATTAGAGTATCGGTCGA,5.36
11,GGGGAAATGACCTTTGTCCAGCTGTGCCGAGCCTAGGGAGATTAGAGTATCGGTCGA,6.11
12,TCATCCGCATCTGAAGATAAGAGAAGTTGCGCCTAGGGAGATTAGAGTATCGGTCGA,-0.83
13,CCATGACCTTTGTACTAATGATTTGTAAATGCCTAGGGAGATTAGAGTATCGGTCGA,5.25
14,CCTTTGGACTGTGACCCCACCTCTCAGACAGCCTAGGGAGATTAGAGTATCGGTCGA,4.83
15,GTTAAAGTTGCCTGATGACAACTGAATGTGGCCTAGGGAGATTAGAGTATCGGTCGA,0.26
16,AACATGTAATCATTTGGGACAAAGTTCATCGCCTAGGGAGATTAGAGTATCGGTCGA,4.11
17,CATTCTACCCCTGTGGTTGACCTTTAGTCTGCCTAGGGAGATTAGAGTATCGGTCGA,7.73
18,CTATGGAACATGGACTTTGAACCTCTCTTCGCCTAGGGAGATTAGAGTATCGGTCGA,8.15
19,CGGTCAGCTGCTTGACTTAGTACATGGCCTGCCTAGGGAGATTAGAGTATCGGTCGA,0.557
20,AAGTCCAGTCTTATCTGAGACTCAAGGCAAGCCTAGGGAGATTAGAGTATCGGTCGA,-0.968
21,ACCCCAAAACCCCCAAAGGTGAGTAGGGCCGCCTAGGGAGATTAGAGTATCGGTCGA,2.67
22,CTCCCAAGGTATCCTCCTAGAGTCCAAGGTGCCTAGGGAGATTAGAGTATCGGTCGA,2.68
23,ATTGTGATTCCTGTGATACCTTCTTTGCCTGCCTAGGGAGATTAGAGTATCGGTCGA,1.13
24,CTCAGGTCAGGGAAGACTGATAAGAAAACTGCCTAGGGAGATTAGAGTATCGGTCGA,-0.891
